TNF necrop inh – inhibitors of TNF-alpha triggered necroptosis, primary screen, cell-based, Jurkat FADD-/-, single concentration; 220,000 compounds, 0.068% hits; Jurkat FADD-/- TNF necroptosis rescue, ATP luminescence, 24 h; 0 = TNF only, 100 = no-TNF cells; activation (protection from cell death), % at 10 µM; AID 463075, 2010;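 active = activation, meaning protection from cell death, of at least 50% relative to plate controls; inactive = activation below 50%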;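 also: necroptosis triggered by 40 ng/mL TNF-alpha added together with compound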
HIF activator – HIF pathway transcriptional activators, primary screen, cell-based, U2OS HRE-luciferase, luminescence. U2OS HRE-luciferase reporter; normalized: DMSO 0%, desferrioxamine 100%. activation, % at 7.5 µM (by protocol). 300,000 compounds, 0.32% hits;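 active = mean activation of at least 10% of the iron chelator positive control signal, with at least half of replicates also reaching 10%; inconclusive = mean and replicate majority disagree about reaching 10%; inactive = mean and most replicates under 10%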
Calb FLC – C. albicans growth inhibition with fluconazole, primary screen, CaCi-2 strain, Alamar Blue fluorescence | growth inhibition, % (concentration not given with the values) | 300,000 compounds, 0.57% hits | C. albicans CaCi-2 (fluconazole-resistant clinical isolate) + fluconazole, 48 h;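 active = growth inhibition above about 58% in most replicates, limit read from the data, passing the limit was not always enough; inconclusive = exactly half the replicates above a set limit; inactive = most replicates below a set limit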;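 also: all wells also contain fluconazole at 8 µg/ml as a sub-toxic cotreatment; 0% = median of DMSO wells and 100% = median of geldanamycin control wells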
zVAD death inh – inhibitors of zVAD-triggered necroptosis, primary screen, L929 cells | L929 zVAD necroptosis rescue, ATP luminescence, 24 h; with zVAD 60 µM | viability rescue, % at 10 µM | 220,000 compounds, 0.38% hits | AID 1377, 2008;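 active = activation, scaled between plate controls, above about 75%, limit read from the data; inactive = activation under that limit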;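 also: 0% = zVAD with DMSO and 100% = DMSO alone without zVAD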
* = called active by the depositor; ? = inconclusive; . = no result given. Most compounds without a hit are left out; they make up all but 1.1% or so of the library.

SMILES	TNF necrop inh	HIF activator	Calb FLC	zVAD death inh
CCCCCC(=O)N/N=C/c1ccc([N+](=O)[O-])o1	-9	0	-9	2
CC1(C)CC(=O)C2=C(C1)c1c(ccc3ccccc13)NC2c1cc([N+](=O)[O-])cc([N+](=O)[O-])c1O (centres undefined)	3	0	111*	29
OCCC1CN(Cc2cc(F)ccc2F)CCN1CCCc1ccccc1 (centres undefined)	.	-3	15	.
CC(=O)N1CCN(S(=O)(=O)c2c(C)n(C)c(=O)n(C)c2=O)CC1	.	0	-7	.
CSc1ccc(Cc2ccc(Cl)cc2Cl)nn1	62*	2	22	8
CCCn1c2ccccc2c2cnn(CC(=O)NC3CCC(C)CC3)c(=O)c21 (centres undefined)	.	0	-4	.
O=C(Cc1nc2ccccc2s1)c1ccc(O)cc1O	-8	3	91*	1
O=C(CCSCCC(=O)Nc1c(F)c(F)c(F)c(F)c1F)Nc1c(F)c(F)c(F)c(F)c1F	3	-1	13	3
N#C/C(=C(/O)c1ccco1)c1nc2ccccc2[nH]1	26	9	79*	72
COc1ccc(CN2CCNC(=O)C2CC(=O)NC2CCCC2)c(C)c1C (centres undefined)	.	0	0	.
Cc1ccccc1-n1ncc2c(SCC(=O)NC3CCCC3)ncnc21	.	0	-1	.
Cc1ccc(S(=O)(=O)CC2CSc3nc4ccccc4n32)cc1 (centres undefined)	-18	-1	88*	0
CN(C)CCNC(=O)c1cc2c(=O)n(C)c3ccccc3c2n1C	3	0	0	59
Oc1cccc(/C=N/NC(=S)Nc2cccnc2)c1O	-8	14*	10	1
Cc1ccc(C(=O)N2CCC3(CC2)Oc2ccc(Cl)cc2C(=O)C32CC(c3cccnc3)=NO2)s1 (centres undefined)	0	-1	41	0
CN(C)S(=O)(=O)c1cccc(NC(=S)N/N=C/c2cc(Br)ccc2O)c1	-19	47*	81*	11
Cc1ccc(C)c(N(C(=O)c2snc(C(N)=O)c2N)C(C(=O)NCC2CCCO2)c2ccc(C)o2)c1 (centres undefined)	.	0	-8	.
O=C(N/N=C/c1cccc(O)c1)c1ccc2c(c1)OCCO2	.	-1	0	.
CCOc1ccc(S(=O)(=O)N2CCCC(C(=O)Nc3cccc(C)c3)C2)cc1 (centres undefined)	.	0	5	.
CC(=O)c1ccc(N2CCN(C(=O)c3cc4c(s3)CCCC4)CC2)cc1	-3	2	2	0
O=C(CN1C(=O)c2ccccc2C1=O)Nc1cc(C(=O)O)cc(C(=O)O)c1	.	1	-1	.
CCOCCCNC(=O)c1ccc(N(C)S(=O)(=O)c2ccc(OC)cc2)cc1	1	0	106*	-1
COc1ccc(NC(=O)c2ccc([N+](=O)[O-])o2)cc1	.	3	103*	.
Clc1cccc(N/N=C/c2ccncc2)c1	-1	1	93*	2
CC(C)C(NS(=O)(=O)c1cccs1)C(=O)NCCCN1CCCCCC1 (centres undefined)	.	-4	2	.
SMILES	TNF necrop inh	HIF activator	Calb FLC	zVAD death inh
COc1cccc(-n2nnnc2SCC(=O)Nc2ccccc2OC)c1	.	1	-3	.
CCOc1ccc(/C=N/OCC(=O)Nc2ccc3c(c2)OCO3)cc1	1	0	100*	1
CN(C)c1ccnc(-n2cccc2/C=N/O)c1C#N	0	0	-24	1
CCCN1CCN(CCCNC(=O)c2cc3c(=O)n(C)c4ccccc4c3n2C)CC1	2	0	1	53
CCOc1ccc(S(=O)(=O)N2CCCCC2)cc1NC(=O)CN1C(=O)NC(C)(c2ccccc2)C1=O (centres undefined)	.	-3	.	.
O=C(C1=C[C@H](c2csc3ccccc23)C[C@H](OCc2ccc(CO)cc2)O1)N1CCCCCCC1	.	-1	9	.
COc1ccc(C(=O)C2CCCN(C(=O)C3CCOCC3)C2)cc1OC (centres undefined)	.	424*	-10	.
CCn1c(C)nc2cc(C(=O)NNC(=S)Nc3ccc(Cl)cc3Cl)ccc21	1	-22	95*	0
CCOC(=O)c1c(-c2ccc(C)cc2)csc1NC(=O)CCN1CC(C)OC(C)C1 (centres undefined)	-2	-1	5	-1
Oc1ccc(/C=N/N(c2ccccc2)c2ccccc2)c(O)c1O	.	0	113*	.
CCn1cc(/C=C/C(=O)Nc2ccn(Cc3c(F)c(F)cc(F)c3F)n2)cn1	78*	0	2	1
C=CCOc1ccc(/C=C2\SC(=S)N(NS(=O)(=O)c3ccc(C)cc3)C2=O)cc1	.	-2	88*	.
CC(C)c1ccc(NC(=O)CCc2ccccc2)cc1	.	12*	0	.
COc1cnc(-c2ccccn2)nc1Oc1ccccc1	-2	0	19	1
Cc1cccc(N2CCN(C(=O)c3c(Cl)cnn3C)CC2)c1C	.	0	13	.
c1cnc(SCCOc2ccc3c(c2)CCC3)nc1	-2	1	101*	-1
COc1cc(/C=C/C(=O)OCC(=O)N2CCCc3ccccc32)ccc1OC(F)F	.	-2	9	.
O=C(COC(=O)Cc1ccccc1F)Nc1ccc(F)cc1F	0	0	-9	0
O=C1OCC2=C1C(c1ccc(F)cc1)c1cc3c(cc1N2)OCO3 (centres undefined)	-16	.	.	-1
Cc1ccc(Cl)cc1N1CCN(CC(O)COCc2ccco2)CC1 (centres undefined)	-1	194*	-38	0
CC1Cc2nc(SCC(=O)NCC3CCCO3)n(C)c(=O)c2S1 (centres undefined)	.	0	2	.
CC(C)Cc1nnc(NC(=O)CCNC(=O)c2ccco2)s1	.	1	-2	.
CCCCNC(=O)c1cc(-c2ccc(F)cc2)on1	-9	41*	-25	4
Cc1ccc2c(c1)C1NC(=S)NC(C)(O2)C1C(=O)Nc1ccc(Cl)cc1 (centres undefined)	1	51*	-21	2
N#C/C(=C\c1ccc(N2CCOCC2)cc1)c1ccccc1	5	5	87*	66
SMILES	TNF necrop inh	HIF activator	Calb FLC	zVAD death inh
Nc1nc(C23CC4CC(CC(C4)C2)C3)[nH]c(=O)n1	1	0	-6	1
C/C(Cl)=C/CN1C(=O)C2C3C=CC(C3)C2C1=O (centres undefined)	68*	0	2	4
COc1ccc(C(=O)CSc2nnc(-c3ccco3)n2C)cc1	2	0	2	0
COC(=O)CN1C(=O)[C@H]2[C@@H](c3ccc(C)o3)N3C(=O)CN(CC4CC4)C(=O)[C@@]3(Cc3ccccc3)[C@H]2C1=O	.	287*	-13	.
Nc1nonc1C(=O)N/N=C/c1cc(Br)ccc1O	-11	22*	101*	51
O=C(Nc1ccc(C2=NCCN2)cc1)c1ccc(C(=O)Nc2ccc(C3=NCCN3)cc2)c([N+](=O)[O-])c1	0	0	107*	1
CSc1ncccc1C(=O)NC1CCCCCCC1	.	0	1	.
COc1ccc(-c2csc(NC(=O)c3ccc(S(=O)(=O)N4CCc5ccccc5C4)cc3)n2)cc1	2	-6	-13	1
O=C(CSc1ccc2nc(-c3ccccc3)cn2n1)NCC1CCCO1 (centres undefined)	.	2	-1	.
Cc1ccc(Nc2c(-c3ccccn3)nc3cccc(C)n23)cc1	-3	56*	?	2
Cc1noc(C)c1COc1cccc(C(=O)Nc2ccc(C#N)cc2)c1	-3	0	-6	1
CCCC(=O)N1CCN(c2nc3ccccc3s2)CC1	.	0	-4	.

Source: PubChem BioAssay
